The source of these data is PubChem BioAssay AID540275 (National Center for Advancing Translational Sciences (NCATS), 2011).

Among all 320,000 compounds or so, about 620 (0.19%) were called active. Inconclusive results (about 6%) are left out. The sample holds actives, similar compounds and a random draw of the others, so the mix is not that of the screen. A number with no mark means an inactive call. Rule as the data show it: active = activation above about 80%; inconclusive = between about 30% and that limit; inactive = weaker than that.

Sequence of Transient receptor potential cation channel subfamily V member 1 (Homo sapiens) (Q8NER1 whole entry, looked up): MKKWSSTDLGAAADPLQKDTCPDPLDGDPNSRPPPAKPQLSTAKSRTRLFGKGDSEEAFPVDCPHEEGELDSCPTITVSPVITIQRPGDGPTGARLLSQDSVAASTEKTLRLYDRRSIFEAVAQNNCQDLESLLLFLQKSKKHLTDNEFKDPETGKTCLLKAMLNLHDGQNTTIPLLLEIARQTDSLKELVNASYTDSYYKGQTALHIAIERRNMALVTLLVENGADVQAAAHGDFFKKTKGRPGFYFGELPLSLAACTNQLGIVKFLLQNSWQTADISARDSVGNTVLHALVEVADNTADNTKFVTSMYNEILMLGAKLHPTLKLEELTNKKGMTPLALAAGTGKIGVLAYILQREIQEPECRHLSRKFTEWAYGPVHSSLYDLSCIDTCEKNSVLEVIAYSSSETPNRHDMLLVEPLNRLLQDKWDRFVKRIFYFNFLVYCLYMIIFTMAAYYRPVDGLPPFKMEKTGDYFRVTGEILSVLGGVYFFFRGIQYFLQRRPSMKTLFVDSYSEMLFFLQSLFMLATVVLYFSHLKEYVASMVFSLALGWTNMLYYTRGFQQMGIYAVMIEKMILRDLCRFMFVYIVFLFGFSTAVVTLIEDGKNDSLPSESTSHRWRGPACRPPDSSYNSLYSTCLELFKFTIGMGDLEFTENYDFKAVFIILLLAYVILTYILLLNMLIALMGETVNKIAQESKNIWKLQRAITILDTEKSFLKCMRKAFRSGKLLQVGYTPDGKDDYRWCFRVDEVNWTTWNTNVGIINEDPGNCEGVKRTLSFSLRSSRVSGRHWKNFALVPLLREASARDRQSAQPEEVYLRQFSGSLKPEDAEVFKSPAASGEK

In this assay the target is Transient receptor potential cation channel subfamily V member 1 (Homo sapiens) (UniProt Q8NER1). Description: HTS Assay for Compounds that Act as Agonists of the Vanilloid Receptor 1. Also: 0% is about no effect. Conditions: TRPV1-expressing cells, Fluo-8 calcium influx, agonist mode; at 8.33 µM; active compounds read high. The text has this:
The transient receptor potential ion channel, family V, number 1, (TRPV1) is one of the most important molecular transducers of painful stimuli and a potential target for analgesic drug development. Although recent clinical trials with orthosteric antagonists have not produced a successful drug because of a hyperthermia side effect and their tendency to block thermal noxious pain, this ion channel is undeniably well placed in the pain pathway, and the idea of blocking pain signals before they enter the CNS is an excellent concept and of proven efficacy when TRPV1 agonists are used. We propose a new approach involving allosteric modulation to impose an activity-dependent constraint within the context of inflammation and tissue damage that would alter the responsiveness of the channel in a way that an orthosteric vanilloid antagonist cannot achieve. We believe that the allosteric modulator approach has not been explored for this target. The main goal of this proposal is to identify additional, new, potent allosteric modulators of TRPV1 that can be used to investigate TRPV1 function. Our recent report provides evidence of proof of concept, but the compounds are just at the edge of utility in terms of potency. […] The question of whether they can be used as analgesic agents is complex, but if suitable compounds are identified then testing for analgesic properties will be conducted. NIH Chemical Genomics Center [NCGC] NIH Molecular Libraries Probe Centers Network [MLPCN] MLPCN Grant: MH089480-1A1 Assay Submitter (PI): Michael Iadarola, National Institute of Dental and Cranofacial Research
Upon TRPV1 activation in TRPV1 cells, the channel opens and extracellular cations flow through the channel into the cytosol. A calcium binding dye (Fluo-8) becomes fluorescent when bound to calcium. This dye is pre-loaded into cells and is used as a marker for calcium influx. The amount of accumulated calcium is precisely quantified using the FDSS kinetic reader and the calcium dye. For the HTS assay, freshly prepared cells are plated at a density of 2000/well in 3 ul medium in 1536-well plates and cultured overnight at 35.5C. Cells will be loaded with 1 ul of the homogeneous calcium dye (ABD Bioquest) at room temperature for 40 to 90 minutes. Plates will be loaded into the FDSS kinetic reader and a 1 sec / cycle for 10 second baseline signal will be measured. Compound library will then be added with a pintool at 23 nl and measured kinetically for 3 minutes. This portion of the read is considered the agonist portion of the screen. Following the 3 minutes of incubation, an on board pipettor will deliver 1 ul of capsaicin for a final concentration equal to the EC20. Signal will be measured kinetically for an additional 2 minutes. This portion of the read is considered the allosteric enhancer portion of the screen. The FDSS reader has a standard filter set capable of measuring calcium bound Fluo-8 (ex=480 and em=520 nm).
With `COc1ccc(NC(=O)CC2SC(N3CCCCC3)=NC2=O)cc1OC` (stereo not given), the activation was 1.55%.

For the compound `CCCCn1c(N)c(N(CCC(C)C)C(=O)COC(=O)c2cccnc2OCC)c(=O)[nH]c1=O`, the activation was 1.64%. The same measure for `CCN(CC(=O)Nc1ccc(OC)cc1)C(=O)CSCc1ccc(C)cc1`: 12.3%. For the compound `Cc1ccc(S(=O)(=O)N(C)C)cc1NC(=O)CN1c2cccc3cccc(c23)S1(=O)=O`, the activation is -5.6%. On to `CN1CCN(S(=O)(=O)c2ccc(N3CCN(c4ccccc4O)CC3)c([N+](=O)[O-])c2)CC1`, for which the activation was 4.24%. As for `Cc1cccc(C(=O)Nc2ccc(CC(=O)O)cc2)c1`, the activation was 1.02%. The same measure for `O=C(Nc1ccc(F)cc1)c1cc2c(s1)CCCC2`: 87.7% (active); for `CN(C)CCOc1ccc(Cl)cc1C(C)(C)C`: 10.6%. Regarding `COC(=O)[C@]1(C)CCC[C@@]2(C)C3CC[C@]4(OC(C)=O)C[C@@]3(CCC21)CC4=NO` (stereo not given in full), the activation was 19.3%. For the compound `CCc1noc(C)c1C(=O)Nc1nc2ccc(OC)cc2s1`, the activation is 8.32%.

As for `CN(CC(=O)Nc1ccc(Cl)c(C(F)(F)F)c1)C(=O)CCC(=O)c1ccccc1`, the activation is 17.3%. For the compound `O=C(COC(=O)CCCN1C(=O)c2cccc3cccc(c23)C1=O)NC1CCS(=O)(=O)C1` (stereo not given), the activation is -0.543%. The same measure for `CC(C)c1ccc(S(=O)(=O)N2CCN(C(C)C(=O)NC3CCCC3)CC2)cc1` (stereo not given): 10.1%; for `Cc1ncoc1C(=O)NCCC(c1ccccc1)c1ccccc1`: 98.7% (active); for `COc1ccc(C(=O)OCC(=O)c2cc(C)n(CC3CCCO3)c2C)cc1[N+](=O)[O-]` (stereo not given): -3.97%. On to `Cc1cnc(NC(=O)c2ccc(Cl)nc2)s1`, for which the activation is 1.7%.

In the case of `Cc1ccc2ccc3c(c2n1)NS(=O)(=O)c1ccccc1-3`, the activation is -1.69%. `CC1CCc2sc(C(=O)NCC(c3ccco3)N3CCCCC3)cc2C1` (stereo not given): the activation was 26.2%. As for `COc1ccc(S(=O)(=O)N2CCN(CC(=O)N3c4ccccc4CC3C)CC2)cc1OC` (stereo not given), the figure is -0.777%; as for `CC(C)CCN1CCC(C)(NC(=O)c2ccccc2)C1=O` (stereo not given), -3.6%. `CC1(C)O[C@@H]2[C@H](O1)[C@@H](COS(=O)(=O)O)O[C@H]2n1ccc(=O)[nH]c1=O`: the activation is -5.53%. On to `CCOC(=O)c1ccc(NC(=O)c2cccnc2)cc1`, for which the activation is -0.797%. Take `COc1ccc(NS(=O)(=O)c2cc(NC(=O)COc3ccccc3F)ccc2OC)cc1`: the activation is 0.255%. For `CCn1c(=O)c(=O)n(CC)c2cc(N3CCCCC3)c(NC(=O)c3ccc(Cl)cc3)cc21`, the activation is -4.74%. As for `CCOC(=O)[C@@H]1[C@H]2COc3cc(OC)ccc3[C@H]2N2C(=O)N(c3ccc(F)cc3)C(=O)[C@]12C`, the activation was -1.09%. For the compound `CC1CCCCC1NC(=O)NC(=O)COC(=O)C1=NN(c2ccccc2)C(=O)CC1` (stereo not given), the activation was 0.278%. Consider `Cc1cccc(C(=O)Nc2ccc3c(c2)C(=O)N(CC(C)C)C3=O)c1`, for which the activation was 80.9% (active). Turning to `CC(=O)Nc1ccc(S(=O)(=O)NC(C)C(=O)OCCOc2ccc(F)cc2)cc1` (stereo not given), the activation was 3.17%. For `CCOC(=O)c1sc(N)c(C#N)c1COC(=O)C1=COCCO1`, the activation is -7.68%. Take `Oc1ccc(Cl)cc1C1C=C(c2ccc3c(c2)OCO3)NC(c2c(F)cccc2Cl)N1` (stereo not given): the activation was 2.17%. The same measure for `CC(C)c1ccc(NC(=S)NC2CC3C=CC2C3)cc1` (stereo not given): 88.8% (active). As to `CCOC(=O)[C@@H]1[C@H]2COc3cc(OC)ccc3[C@@H]2N2C(=O)N(c3cccc(C)c3)C(=O)[C@@]12C`, the activation was 2.6%. Regarding `O=C(/C=C/c1ccc(Cl)c([N+](=O)[O-])c1)c1ccc(O)cc1`, the activation is 83.8% (active). As for `Cc1ccc(O)c(CNc2nc3ccccc3n2C)c1`, the activation was 1.21%. On to `COc1ccc(Cl)cc1NC(=O)CCN1CCOCC1`, for which the activation was -0.647%.

Turning to `COc1ccc(CNC(=O)COc2ccccc2C(=O)c2cnn(-c3ccccc3)c2)cc1OC`, the activation is 11.4%. On to `CCN1C(=O)C(=O)N(CC(=O)Nc2cc(C)ccc2C)C1=O`, for which the activation was -7.91%. As to `Cc1csc(NC(=O)C2CCN(S(=O)(=O)c3ccccc3)CC2)n1`, the activation is 0.443%.

As to `O=C(c1ccc(Cl)c(S(=O)(=O)N2CCCCCC2)c1)N1CCN(c2ccc(O)cc2)CC1`, the activation was 13.5%. Take `COc1ccccc1Nc1cc(C(=O)NCCCN(C)C2CCCCC2)c2ccccc2n1`: the activation is 5.29%. Take `Cc1ccccc1S(=O)(=O)N1[C@@H](c2cccc(Cl)c2)C(C(=O)O)=CC[C@H]1c1ccc(Cl)cc1`: the activation is -4.35%. Regarding `COc1ccc(CCn2c(=N)c(C(=O)NCC3CCCO3)cc3c(=O)n4cccc(C)c4nc32)cc1OC` (stereo not given), the activation was 4.61%. Take `Cc1cccc(OCCC(=O)OCc2csc(CC(=O)Nc3ccccc3C)n2)c1`: the activation was 14.6%. For `Cc1ccc2nc(-c3ccncc3)cc(C(=O)Nc3ccc4c(c3)OCCO4)c2c1`, the activation is -2.26%. Turning to `CCN(CC)S(=O)(=O)c1ccc(OC)c(NC(=O)CCc2c(C)noc2C)c1`, the activation was -1.51%. Take `CN(C)C(=O)c1ccc(NC(=O)COC(=O)c2cc3c(s2)CCCCC3)cc1`: the activation was 1.68%. `O=C(CN1CCc2ccccc2C1)Nc1cccc(S(=O)(=O)N2CCOCC2)c1`: the activation was 13.1%. In the case of `O=C(CNS(=O)(=O)c1ccc2c(c1)OCCCO2)N1CCN(c2ccc(F)cc2)CC1`, the activation is -2.51%. As for `CN(CC(=O)Nc1ccc(Cl)cc1)C(=O)c1ccc(COc2ccccc2)cc1`, the figure is 3.35%; as for `Cc1cccn2c(=O)c3cc(C(=O)NCC4CCCO4)c(=N)n(Cc4ccc(F)cc4)c3nc12` (stereo not given), 84.1% (active).

For `O=C(N/N=C/c1cccc(Br)c1)c1ccc(N2CCCC2=O)cc1`, the activation was 14.1%. In the case of `O=C(OCC(=O)N1CCN(C(=O)c2ccco2)CC1)c1ccc(Cl)c(Cl)c1`, the activation was 2.6%. With `C=C1CCC(N(O)c2cc(C)on2)C(=C)CCC2C1CC2(C)C` (stereo not given), the activation is 13.2%. Turning to `CCc1ccc(/C=C2\SC(N3CCOCC3)=NC2=O)cc1`, the activation is 89.7% (active). As to `CSCCC(NC(=O)c1ccco1)C(=O)NCCc1ccc(F)cc1` (stereo not given), the activation was 0.184%.
